Screens deposited in PubChem BioAssay by The Scripps Research Institute Molecular Screening Center.
COUP-TFII inh – NR2F2 (human) inhibition, primary screen. 370,000 tested, 0.7% active. AID 686940. inhibition, % at 8.6 µM. HEK293T NGFI-A luciferase reporter, luminescence;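 active = inhibition above a per-plate cutoff, mean inhibition of test wells between control levels plus 3 SD, cut at about 38% in these data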;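 note: cells cotransfected with COUP-TFII expression vector driving the NGFI-A reporter; 0% = median of COUP-TF2 test wells and 100% = reporter-only cells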
SRC2 inh – human SRC2 (NCOA2) inhibition. HEK293 GAL4-SRC2 luciferase reporter, luminescence. inhibition, % at 9 µM. AID 651957. 370,000 tested, 0.17% active. Q15596;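 active = inhibition above the mean inhibition of all tested compounds plus 3 SD, set per campaign, cut at about 52% in these data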;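 note: 0% = DMSO treated cells and 100% = cells given Gossypol at 36 µM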
SRC1 inh – inhibitors of human steroid receptor coactivator 1 (SRC1); 360,000 tested, 0.12% active; inhibition, % at 3.6 µM; HEK293 GAL4-SRC1 luciferase reporter, luminescence;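 active = inhibition above the campaign mean plus 3 SD, with each screening campaign given its own cutoff, cut at about 60% in these data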;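 note: 0% = DMSO treated cells and 100% = gossypol at 36 µM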
GalR3 antag – antagonists of human GalR3 | inhibition, % at 3 µM | O60755 | AID 651719 | 360,000 tested, 0.44% active | HEK293 GalR3-CNG cAMP membrane potential fluorescence; galR3 body fused to GalR1 C-terminus;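 active = inhibition above the screen-wide average plus 3 SD, cut at about 13% in these data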;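 note: forskolin and galanin both at EC90 stimulate the cells; cAMP rise reported by CNG channel membrane potential dye signal; 0% = forskolin plus galanin with DMSO and 100% = forskolin alone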
SRC3 inh – inhibits human SRC3 coactivator | HEK293 GAL4-SRC3 luciferase reporter, luminescence | 360,000 tested, 0.17% active | inhibition, % at 3.6 µM | AID 588352;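 active = inhibition above a per-campaign cutoff, the mean of all compounds plus 3 SD, cut at about 60% in these data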;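 note: 0% = DMSO-treated cells and 100% = gossypol-treated cells at 36 µM; higher means less SRC3-driven luciferase light from the GAL4 reporter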
NR5A2 inv ag – NR5A2 inverse agonism in reporter assay | O00482 | HEK293T StAR-luciferase reporter, LRH-1 transfected, 24 h | inhibition, % at 3.6 µM | 360,000 tested, 0.13% active | AID 602396;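 active = inhibition above the mean inhibition of all tested compounds plus 3 SD, cut at about 73% in these data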;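 note: 0% = DMSO wells and 100% = reporter-only cells lacking LRH-1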
GalR3 conf – confirmation of human galanin receptor 3 antagonists | HEK293 GalR3 CNG cAMP biosensor, membrane potential fluorescence; galR3 fused to GalR1 carboxy tail; challenged with forskolin and galanin at EC90 | AID 652245 | inhibition, % at 3 µM | shares compounds with GalR3 antag | 1,600 tested, 59% active;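 active = inhibition above the primary screen's cutoff, the mean inhibition of all screened compounds plus 3 SD, cut at about 13% in these data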;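 note: 0% = forskolin plus galanin and 100% = forskolin alone with DMSO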
CNG parental – parental cell agonism counter-screen for GalR3 antagonists; activation, % at 3 µM; HEK293-CNG parental cells, cAMP membrane potential fluorescence; normalised: DMSO wells 0%, forskolin wells 100%; 1,600 tested, 10% active; shares compounds with GalR3 antag; in the data active = activation above about 1.3%
VP16 Luc counter – inhibits VP16 reporter, flagging COUP-TFII antagonist hits; shares compounds with COUP-TFII inh; HEK293 Gal4-VP16 luciferase reporter, luminescence; inhibition, % at 8.5 µM; 2,500 tested, 25% active; AID 687007; in the data active = inhibition above about 13%
COUP-TFII conf – confirmation of human COUP-TFII (NR2F2) inhibitors; shares compounds with COUP-TFII inh; HEK293 NGFI-A luciferase reporter, luminescence; inhibition, % at 8.5 µM; 2,500 tested, 45% active; AID 687008;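 active = mean inhibition over three repeats above a set limit taken from the earlier primary screen, cut at about 38% in these data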;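 note: 100% = cells given the luciferase reporter alone without the COUP-TF2 vector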
* hit, by the source's call; nt = no result shown. A selection: hits, their analogues and other compounds. The true share with any hit is near 1.1%.

SMILES | COUP-TFII inh | SRC2 inh | SRC1 inh | GalR3 antag | SRC3 inh | NR5A2 inv ag | VP16 Luc counter | COUP-TFII conf | others
CC1=CC2OC3CC4OC(=O)C=CC=CC(=O)OCCC(C)C(O)C(=O)OCC2(CC1)C4(C)C31CO1 (configuration not stated) | 90.0* | 71.0* | 95.0* | -7.0 | 94.3* | 98.7* | 16.6* | 87.0*
Cc1cccc(C(C)c2cnc[nH]2)c1C (configuration not stated) | 0.6 | 18.0 | nt | nt | nt | nt | nt | nt
C[C@]12CC[C@H]3C(CCC4(O)CC(O)CC[C@]34C=O)C1=CC[C@H]2c1ccc(=O)oc1 (some centres not stated) | 35.8 | -16.9 | 26.1 | 16.7* | 44.2 | 39.7 | nt | nt | GalR3 conf=41.7*;CNG parental=2.7*
COC(=O)C1=C(c2ccc(-c3ccccc3)c(F)c2)C[C@@H]2CC[C@H]1N2C(=O)N1CCC(O)CC1 | 25.1 | -16.6 | 16.1 | -5.3 | 8.5 | 17.6 | nt | nt
COc1ccc(C(c2nnnn2-c2ccc(OC)cc2)N2CCC(n3c(=O)[nH]c4ccccc43)CC2)cc1 (configuration not stated) | 5.4 | 10.0 | 23.8 | -5.3 | 16.6 | 12.5 | nt | nt
Cc1ccc(Cn2nc(C(=O)Nc3ccc(Br)cc3)cc2C)cc1 | 53.5* | -36.6 | -41.4 | 92.5* | -39.2 | 14.3 | -143.3 | 19.4 | GalR3 conf=104.0*;CNG parental=0.8
CC(NCC#Cc1ccccc1)C(O)c1ccccc1 (configuration not stated) | -31.3 | -3.5 | -24.0 | 16.0* | -43.7 | 3.3 | nt | nt | GalR3 conf=35.4*;CNG parental=0.9
CN[C@H](C)[C@H](O)c1ccccc1 | nt | nt | -4.0 | nt | -17.6 | 13.2 | nt | nt
CC(C)c1oc(=O)cc2c1[C@@H](O)[C@H]1OC(=O)[C@@]3(C)CC[C@@H](O)[C@@]2(C)C13 (some centres not stated) | 42.2* | -48.5 | 25.0 | -5.7 | 61.9* | 72.3 | -18.2 | 31.4
Cc1cc([N+](=O)[O-])c2ccccc2[n+]1[O-] | nt | nt | 62.6* | nt | 51.9 | 57.9 | nt | nt
CC(O)C1C=CC=CC(=O)OC2CC3OC4C5OC5(C)C(O)CC4(COC(=O)C(O)C(C)CCO1)C2(C)C31CO1 (configuration not stated) | 92.0* | 72.6* | 95.8* | 1.1 | 94.4* | 100.2* | 24.7* | 92.3*
Oc1ccc(C[C@H]2NCCc3cc(O)c(O)cc32)cc1O | -33.4 | -26.2 | -14.0 | 37.4* | -25.0 | -0.7 | nt | nt | GalR3 conf=52.6*;CNG parental=2.5*
C=C1[C@@H](C)C2[C@H](Cc3ccccc3)NC(=O)[C@]23[C@H](OC(C)=O)/C=C/[C@@](C)(O)C(=O)[C@@H](C)C/C=C/[C@H]3[C@@H]1O (some centres not stated) | -80.6 | -7.5 | nt | nt | nt | nt | nt | nt
O=C(NCCN1CCC2(CC1)C(=O)NCN2c1ccccc1)c1ccc(F)cc1 | -13.3 | -21.2 | nt | -8.8 | nt | nt | nt | nt
Cc1nn(C)c(C)c1/C=C1/CC2C3CC=C4CC(O)CCC4(C)C3CCC2(C)C1=O (configuration not stated) | 15.1 | -28.6 | -6.0 | 14.0* | -64.7 | -25.6 | nt | nt | GalR3 conf=30.5*;CNG parental=0.0
CC(NC(=O)OCc1ccccc1)[P+](=O)O (configuration not stated) | -16.9 | -8.3 | nt | nt | nt | nt | nt | nt
Oc1ccc(CC2CC3CCN2CC3)cc1O (configuration not stated) | -10.3 | -18.1 | -29.2 | -0.9 | 9.6 | 13.4 | nt | nt
O=C(NCCO)c1nsnc1NCCCl | -2.5 | 1.7 | 5.8 | nt | 2.9 | 6.3 | nt | nt | GalR3 conf=28.4*;CNG parental=-0.2
C[C@H]1CCC[C@@H](O)CCC/C=C/c2cc(O)cc(O)c2C(=O)O1 | 34.1 | 21.1 | 57.8 | -2.6 | 63.8* | 35.6 | nt | nt
CC(C)c1oc(=O)cc2c1[C@@H](O)[C@H]1OC(=O)[C@@]3(C)C[C@@H](O)[C@@H](O)[C@@]2(C)C13 (some centres not stated) | 40.9* | 49.2 | 9.7 | 1.5 | 76.1* | 92.2* | -17.9 | 29.6
CC1=CC2OC3CC4OC(=O)C=CC=CC(C(C)O)OCC(O)C5(C)OC5C(=O)OCC2(CC1O)C4(C)C31CO1 (configuration not stated) | 91.7* | 64.7* | 95.9* | -5.2 | 92.6* | 97.8* | 18.7* | 89.3*
N#Cc1cn(C2OC(CO)C(O)C2O)c2ncnc(N)c12 (configuration not stated) | 47.2* | 61.1* | 44.8 | 68.5* | 55.2 | 96.6* | -8.3 | 1.6 | GalR3 conf=76.3*;CNG parental=0.0
CCN(C=C1CC2C3CC=C4CC(O)CCC4(C)C3CCC2(C)C1=O)CC (configuration not stated) | 1.6 | -10.8 | 1.4 | -2.0 | 10.3 | 4.7 | nt | nt
CCN1/C(=C/C=C/C2=[N+](CC)c3ccccc3C2(C)C)C(C)(C)c2ccccc21 | 92.0* | 33.0 | 71.7* | -20.7 | 82.3* | 98.5* | 42.4* | 90.0*
CC(C)(C)NC(=O)C1CN=C(c2ccccc2)c2cc(Cl)ccc2N1C(=O)C1CCC1 (configuration not stated) | -1.3 | 8.3 | nt | nt | nt | nt | nt | nt
CCOC(=O)[C@]12Cc3ccc(C)cc3[C@H]1N(C1CCCCC1)C(=O)c1cc(OC)ccc12 | 52.1* | -2.4 | nt | 16.0* | nt | 61.7 | 22.6* | 35.1 | GalR3 conf=45.3*;CNG parental=2.3*
CC(NC(=O)OCc1ccccc1)P(=O)(Oc1ccccc1)Oc1ccccc1 (configuration not stated) | -16.4 | 6.7 | nt | nt | nt | nt | nt | nt
COCCNC(=O)N1[C@H]2CC[C@@H]1C(C(=O)OC)=C(c1ccc(-c3ccccc3)c(F)c1)C2 | 49.7* | 18.5 | 21.1 | -1.9 | 26.4 | 25.4 | 3.5 | 32.4
CC1CCOC(=O)C=CC=CC(=O)OC2CC3OC4C5OC5(C)C(O)CC4(COC(=O)C1O)C2(C)C31CO1 (configuration not stated) | 92.0* | 72.9* | 95.6* | -6.2 | 93.4* | 98.3* | 22.6* | 88.8*
O=c1[nH]c2ccccc2n1C1CCN(C(c2cccs2)c2nnnn2Cc2ccccc2)CC1 (configuration not stated) | 34.5 | -4.6 | 25.1 | -5.9 | 48.0 | 28.4 | nt | nt
